Experimental data as given in the supplement of paper PMC12350171.
Where a name gives a salt, the structure may show the parent alone.

The compounds below were run on Haemophilus parainfluenzae (assay: growth AUC normalised to DMSO control (fraction of control); higher = less growth inhibition, active = hit call of the paper). Settings: 20 µM;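 active = AUC significantly below DMSO controls by Student t-fit with adjusted P under 0.01; inactive = not significantly reduced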.
In short: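 Pathogens passaged twice anaerobically were inoculated at a starting OD578 of 0.01 into pre-reduced mGAM plates with drug at 20 μM and 1% DMSO, sealed with breathable membranes. Haemophilus parainfluenzae medium was supplemented with hemin and NAD. OD578 was read hourly for 24 h, with three biological replicates. Growth-curve AUC was computed by the trapezoidal rule up to the exponential-to-stationary transition and normalised to DMSO controls on the same plate.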

| Compound | growth AUC normalised to DMSO control |
| --- | --- |
| N=C(N)c1ccc(OCCCCCOc2ccc(C(=N)N)cc2)cc1 [Pentamidine isethionate] | 0.946 (inactive) |
| Cc1nccn1CC1CCc2c(c3ccccc3n2C)C1=O (centres undefined) [Ondansetron hydrochloride] | 1.07 (inactive) |
| CN1CCN(C2=Nc3cc(Cl)ccc3Nc3ccccc32)CC1 [Clozapine] | 1.02 (inactive) |
| CC(CCc1ccc(O)cc1)NCCc1ccc(O)c(O)c1 (centres undefined) [Dobutamine hydrochloride] | 1.05 (inactive) |
| CCCCNc1c(C(=O)OCC)c(C)nc2c1cnn2CC [Tracazolate hydrochloride] | 1.04 (inactive) |
| CC(=O)Oc1ccccc1C(=O)O [Acetylsalicylic acid] | 1.08 (inactive) |
| O=C1C(CC[S+]([O-])c2ccccc2)C(=O)N(c2ccccc2)N1c1ccccc1 (centres undefined) [Sulfinpyrazone] | 1.02 (inactive) |
| CCN(CC)CCNc1ccc(CO)c2sc3ccccc3c(=O)c12 [Hycanthone] | 0.986 (inactive) |
| C[C@@H]1CCC[C@H](C)N1NC(=O)c1ccc(Cl)c(S(N)(=O)=O)c1 [Clopamide] | 0.984 (inactive) |
| CC(CCc1ccccc1)NCC(O)c1ccc(O)c(C(N)=O)c1 (centres undefined) [Labetalol hydrochloride] | 0.954 (inactive) |
| OC(c1cc(C(F)(F)F)nc2c(C(F)(F)F)cccc12)C1CCCCN1 (centres undefined) [Mefloquine hydrochloride] | 0.903 (inactive) |
| N=C(N)N1CCc2ccccc2C1 [Debrisoquin sulfate] | 0.978 (inactive) |
| COc1ccccc1OCC(O)COC(N)=O (centres undefined) [Methocarbamol] | 0.977 (inactive) |
| CCOC(=O)c1ccc(N)cc1 [Benzocaine] | 1.02 (inactive) |
| CC1=C(/C=C/C(C)=C/C=C/C(C)=C\C(=O)O)C(C)(C)CCC1 [Isotretinoin] | 1.02 (inactive) |
| CCOC(=O)[C@H](CCc1ccccc1)N[C@H]1CCc2ccccc2N(CC(=O)O)C1=O [Benazepril hydrochloride] | 0.995 (inactive) |
| CC(=O)OC(C)C[N+](C)(C)C (centres undefined) [Methacholine chloride] | 0.979 (inactive) |
| Cc1ncc(C[n+]2csc(CCO)c2C)c(N)n1 [Thiamine hydrochloride] | 0.964 (inactive) |
| CC(=O)OCC(=O)[C@@]12OC(C)(C)O[C@@H]1C[C@H]1[C@@H]3C[C@H](F)C4=CC(=O)C=C[C@]4(C)[C@@]3(F)[C@@H](O)C[C@@]12C [Fluocinonide] | 0.999 (inactive) |
| CC(N)C12CC3CC(CC(C3)C1)C2 (centres undefined) [Rimantadine hydrochloride] | 0.933 (inactive) |

| Compound | growth AUC normalised to DMSO control |
| --- | --- |
| NC(=O)N1c2ccccc2C=Cc2ccccc21 [Carbamazepine] | 0.989 (inactive) |
| C1CCC(C(CC2CCCCN2)C2CCCCC2)CC1 (centres undefined) [Perhexiline maleate] | 0.977 (inactive) |
| Cc1c(-c2ccccc2)oc2c(C(=O)OCCN3CCCCC3)cccc2c1=O [Flavoxate hydrochloride] | 1.2 (inactive) |
| CCCCC1(COC(=O)CCC(=O)O)C(=O)N(c2ccccc2)N(c2ccccc2)C1=O [Suxibuzone] | 0.995 (inactive) |
| N=C(N)NS(=O)(=O)c1ccc(N)cc1 [Sulfaguanidine] | 1.04 (inactive) |
| N[C@H]1CONC1=O [(S,-) Cycloserine] | 0.989 (inactive) |
| CC[C@H]1OC(=O)[C@H](C)[C@@H](O[C@H]2C[C@@](C)(OC)[C@@H](O)[C@H](C)O2)[C@H](C)[C@@H](O[C@@H]2O[C@H](C)C[C@H](N(C)C)[C@H]2O)[C@](C)(OC)C[C@@H](C)C(=O)[C@H](C)[C@@H](O)[C@]1(C)O [Clarithromycin] | 0.0384 (active) |
| Clc1ccc2c(c1)C(N1CCNCC1)=Nc1ccccc1O2 [Amoxapine] | 0.963 (inactive) |
| CC[C@H](c1ccc(O)cc1)[C@@H](CC)c1ccc(O)cc1 [Hexestrol] | 0.984 (inactive) |
| CN(C)[C@@H]1C(=O)C(C(N)=O)=C(O)[C@@]2(O)C(=O)C3=C(O)c4c(O)ccc(Cl)c4[C@@H](O)[C@H]3C[C@@H]12 [Demeclocycline hydrochloride] | 0.0384 (active) |
| CC(C)(C(=O)O)c1ccc(C(O)CCCN2CCC(C(O)(c3ccccc3)c3ccccc3)CC2)cc1 (centres undefined) [Fexofenadine hydrochloride] | 1.01 (inactive) |
| Cn1nnc2c(C(N)=O)ncn2c1=O [Temozolomide] | 0.975 (inactive) |
| CC(CN1c2ccccc2Sc2ccccc21)N(C)C (centres undefined) [Promethazine hydrochloride] | 0.954 (inactive) |
| CC[C@@H](CO)NCCN[C@@H](CC)CO [Ethambutol dihydrochloride] | 0.809 (inactive) |
| CC1CNc2c(cccc2S(=O)(=O)N[C@@H](CCCNC(=N)N)C(=O)N2CC[C@@H](C)C[C@@H]2C(=O)O)C1 (some centres undefined) [Argatroban] | 1.04 (inactive) |
| Clc1ccc(CCC(Cn2ccnc2)Sc2c(Cl)cccc2Cl)cc1 (centres undefined) [Butoconazole nitrate] | 0.97 (inactive) |
| Nc1ccn([C@@H]2O[C@H](CO)[C@@H](O)C2(F)F)c(=O)n1 [Gemcitabine] | 1.1 (inactive) |
| COC(=O)Nc1nc2cc(Sc3ccccc3)ccc2[nH]1 [Fenbendazole] | 1.04 (inactive) |
| O=C1CN(/N=C/c2ccc([N+](=O)[O-])o2)C(=O)N1 [Nitrofurantoin] | 0.369 (active) |
